High-throughput results (PubChem BioAssay)
Most compounds without a hit are left out; they make up all but 21% or so of the library.
CHX counter: Cycloheximide Counterscreen for Small Molecule Inhibitors of Shiga Toxin; cell reporter, cycloheximide protein synthesis inhibition counterscreen; max response, %; 12% of 300,000 active; in the data active means max response mostly above about 13%, no sharp cut-off; inactive means mostly below about 14%; further: read at 38.3 µM for the half of the compounds with a filed dose
Pf growth 48h: Primary qHTS for delayed death inhibitors of the malarial parasite plastid, 48 hour incubation; AID 504832, 2011; Potency, µM (titrated, usually from 28.7 µM), usual class: inhibitors; 5.9% of 310,000 active; P. falciparum luciferase growth in erythrocytes, 48 h
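Erythrocytes infected with P. falciparum carrying an integrated firefly luciferase reporter (2% hematocrit, 0.1% parasitemia final) were exposed to compounds in RPMI 1640 with 0.5% Albumax at 37 C, 5% CO2. Growth inhibition was scored as reduced luminescence.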
Giardia FBPA inh: qHTS Assay for Inhibitors of Fructose-1,6-bisphosphate Aldolase from Giardia Lamblia | A8B2U2 | purified Giardia FBPA | Potency, µM (titrated, usually from 59.6 µM), usual class: inhibitors | 0.71% of 290,000 active | AID 2451, 2010; further: nearly all actives have a fitted effect of over 55% in size
Target sequence (A8B2U2 whole entry, looked up): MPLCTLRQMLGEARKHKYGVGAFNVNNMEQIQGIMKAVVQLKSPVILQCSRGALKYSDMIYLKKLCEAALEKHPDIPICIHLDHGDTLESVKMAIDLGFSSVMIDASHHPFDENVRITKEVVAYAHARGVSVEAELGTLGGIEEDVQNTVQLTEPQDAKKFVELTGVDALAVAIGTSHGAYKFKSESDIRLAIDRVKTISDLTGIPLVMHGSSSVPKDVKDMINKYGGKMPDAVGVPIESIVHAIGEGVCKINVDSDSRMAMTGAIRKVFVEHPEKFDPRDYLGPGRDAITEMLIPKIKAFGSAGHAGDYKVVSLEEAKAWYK
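Giardia FBPA (40 nM reagent) was preincubated 10 min at RT with compound (up to 57.5 uM final), then substrate plus GAPDH/TPI/NAD/arsenate coupling system with diaphorase/resazurin was added; resorufin fluorescence (525/598 nm) was read after 20 min.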
Pf growth 96h: Primary qHTS for delayed death inhibitors of the malarial parasite plastid, 96 hour incubation. 6.9% of 320,000 active. AID 504834, 2011. Potency, µM (doses to about 28.7 µM), actives largely listed as inhibitors. P. falciparum luciferase reporter growth, 96 h
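96 h incubation, 37 C, 5% CO2, of luciferase-reporter P. falciparum-infected RBCs (2% hematocrit, 0.05% parasitemia final) with test compounds; endpoint luminescence.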
Shiga inhibitor: A qHTS for Small Molecule Inhibitors of Shiga Toxin. Vero cells, Shiga toxin protein synthesis inhibition reporter. AID 2315, 2010. 9.2% of 290,000 active. inhibition, % at 38.7 µM; in the data active means inhibition mostly above about 28%, no sharp cut-off; inactive means mostly below about 43%
NS1 function inh: qHTS Assay for Inhibitors of Influenza NS1 Protein Function; Potency, µM (top dose mostly 46.1 µM); 0.4% of 270,000 active; calls by dose curve; further: actives are rising curves; nearly all actives have a fitted effect of over 50% in size
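Read-out: OD600 growth recovery of NS1-expressing budding yeast. Cells grown overnight at 30C in -URA glucose medium, washed, resuspended and diluted 1:100 in 2% galactose assay medium, pH 6.0. Same strain lacking NS1 served as positive control.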
A number is an active result; - = inactive; ? = inconclusive; . = not tested or not shown; + = active, no number; [ ] = another dose, or the depositor's remark. Unless noted, the call rests on the fitted dose curve; in most records, active means well fitted curve in the direction sought with a large enough effect; inconclusive means small, poorly fitted or top-dose-only effect, or another doubt; inactive means no such curve, though single readings can be large; an effect the other way counts as inactive or inconclusive.

SMILES | CHX counter | Pf growth 48h | Giardia FBPA inh | Pf growth 96h | Shiga inhibitor | NS1 function inh
CC(=O)N1CCC2(CCN(Cc3ccccc3)CC2)CC1 | . | . | - | . | . | .
O=C(CNC1CCCCC1)Nc1ccc(Cl)cc1 | - | - | - | ? | . | -
Cc1nn(CC(O)c2ccccc2)c(C)c1Br (stereo unspecified) | - | . | - | - | - | -
CCOc1ccc(OCC)c(NC(=O)CN2CCN(c3cc(C)ccc3C)CC2)c1 | - | ? | - | ? | - | -
Cc1noc(C)c1S(=O)(=O)N(CC(=O)NCCc1ccccc1)c1ccc(C(C)C)cc1 | - | ? | . | ? | - | -
CCn1ncc(-c2csc(N)n2)c1C | 26 | - | - | ? | - | .
Cc1ccc(CC2CC(=O)N(c3nc4ccccc4s3)C2=O)cc1 (stereo unspecified) | - | - | - | - | - | -
CC(C)CCn1c(=O)c2ccccc2n2c(CN(C)Cc3ccccc3)nnc12 | - | ? | - | 13.1µM | - | -
CC(C)(C)c1ccc(C(=O)NNC(=S)NC(=O)c2cccnc2)cc1 | 24 | 13µM | - | ? | 53 | -
CC1CCCCC1NC(=O)c1cn(C)c2ccc(S(=O)(=O)N3CCCC3)cc2c1=O (stereo unspecified) | - | 8.3µM | - | - | - | -
COc1ccccc1C(=O)Nc1cccc(SC)c1 | 33 | - | - | - | 66 | -[9.22 µM]
O=C(Cc1cccs1)N/N=C/C(Cl)=C/c1ccccc1 | 31 | - | - | ? | 118 | .
S=C(NCc1ccco1)Nc1ccc(Cl)cc1Cl | 21.6 | - | - | - | + | -
CCNc1nc2c(c(=O)n(C)c(=O)n2C)n1Cc1ccc(Cl)cc1 | - | - | - | ? | - | -
CCc1c(C)nc2cc(-c3ccccc3)[nH]n2c1=O | 34 | ? | - | ? | 35 | -
O=C(NC1CCCc2ccccc21)c1c(F)cccc1Cl (stereo unspecified) | - | - | - | - | - | -
COc1ccc(CNC(=O)COC(=O)c2c(NC(C)=O)sc(C)c2C)cc1 | . | ? | . | - | . | .
O=c1c2cc(N3CCOCC3)ccc2[nH]c(=S)n1Cc1ccc(Cl)cc1 | 76.3 | . | - | - | 40.3 | -
CCc1ccc(N(CC(=O)NC2CCCCC2)S(=O)(=O)c2c(C)noc2C)cc1 | - | . | - | 1.9µM | - | -
COc1cccc(-c2nnn(C/C(N)=N/O)n2)c1 | 37.3 | - | - | 2.33µM | - | -
CC(C)N(CCCNC(=O)C1CCN(C(=O)c2cc3sccc3n2C)CC1)Cc1ccccc1 | - | ? | . | 11.7µM | - | -
O=C(Cc1cn(-c2ccccc2)nc1-c1ccccc1)N1CCCCC1 | - | ? | - | ? | - | -
COc1ccc(OCC(=O)Nc2ccc(NC(=O)c3ccco3)cc2)cc1 | 24 | - | - | . | 78 | -
O=C(CN1C(=O)NC2(CCCC2)C1=O)OCCOc1cccc(Br)c1 | . | - | . | - | . | .
Cc1ccc(S(=O)(=O)N2CCCCC2)cc1NC(=O)CNc1ccccc1N1CCCC1=O | . | 13µM | . | ? | . | .
SMILES | CHX counter | Pf growth 48h | Giardia FBPA inh | Pf growth 96h | Shiga inhibitor | NS1 function inh
CCOc1ccc(Br)cc1S(=O)(=O)Nc1ccccc1N1CCOCC1 | - | 8.3µM | - | . | - | -
O=C(c1ccncc1)N1N=C(c2ccc(Br)cc2)CC1c1ccccc1O (stereo unspecified) | - | ? | - | ? | - | -
COC(=O)c1ccccc1N/C=C/C(=O)c1ccc(Br)cc1 | 43 | - | - | ? | 27 | -
CC(C)CC1Nc2ncnc(N3CCN(c4ccccc4)CC3)c2N(Cc2ccc(Cl)cc2)C1=O (stereo unspecified) | . | 9.3µM | . | 9.3µM | . | .
CN(C)S(=O)(=O)c1cccc(C(=O)NCCc2ccccc2)c1 | 48.3 | - | - | - | 72.1 | -
Fc1ccccc1Sc1ccccc1CNC1=NCCN1 | - | ? | - | 10µM | - | -
O=C(Nc1sc2c(c1C(=O)O)CCCC2)c1ccccc1Cl | - | - | - | - | . | -
CC1CSc2nc3sc4c(c3c(=O)n21)CCCC4 (stereo unspecified) | 22 | - | - | - | - | -
CCC(=O)Nc1ccc(-c2nnc(SCc3ccc(C(=O)Nc4nccs4)cc3)n2CC)cc1 | - | 7.4µM | . | - | - | ?
